# Data published in PubChem BioAssay (NCATS).
# “And” between values parts separate entries of the source, which are not always exact repeats. Equal entries are not always repeated. Results filed as inconclusive are left out. Where a call stands in place of a potency, no number is given. A number with no mark means an inactive call. The source made the active and inactive calls. Unless noted, the call rests on the fitted dose curve; in most records, active means well fitted curve in the direction sought with a large enough effect; inconclusive means small, poorly fitted or top-dose-only effect, or another doubt; inactive means no such curve, though single readings can be large; an effect the other way counts as inactive or inconclusive.
# Key:
# [1] = molecular target: Cellular tumor antigen p53 (Homo sapiens) (UniProt P04637); test: Primary qHTS for small molecule compounds that upregulate eGFP-tagged delta133p53alpha (in N-terminal) cells. (AID 2060322); conditions: NCI-H358 eGFP-delta133p53alpha fluorescence, 24 h; activation: hits give high values; further: nearly all actives have a fitted effect of over 75% in size; further: potency means the concentration at half of the fitted maximal effect; on activation: series mostly up to about 56 µM
# In short: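 NCI-H358 cells pre-induced 24 h with 10 ng/ml doxycycline to express N-terminal eGFP-delta133p53alpha, then dosed 24 h at 37C without doxycycline; fixed, Hoechst-stained, GFP intensity by laser scanning cytometry, normalized to DMSO (0%) and 57.5 uM 5-azacytidine (100%).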
# [2] = molecular target: Cellular tumor antigen p53 (Homo sapiens) (UniProt P04637); test: Primary qHTS for small molecule compounds that upregulate eGFP-tagged delta133p53alpha (in C-terminal) cells. (AID 2060324)
# In short: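 NCI-H358 cells pre-induced 24 h with 100 ng/ml doxycycline to express delta133p53alpha-eGFP, then dosed in doxycycline-free medium for 24 h at 37C. Fixed, Hoechst-stained; GFP intensity by laser scanning cytometry, normalized to DMSO wells.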
# [3] = molecular target: Aldehyde dehydrogenase, mitochondrial (Homo sapiens) (UniProt P05091); test: qHTS for Inhibitors of the Aldehyde Dehydrogenase Family (ALDH2) Validation screens (AID 2061302; active means well fitted inhibition curve with a large enough effect; title and protocol of this record describe different tests)
# [4] = molecular target: Retinaldehyde dehydrogenase 3 (Homo sapiens) (UniProt P47895); test: qHTS for Inhibitors of the Aldehyde Dehydrogenase Family (ALDH1A3) Validation screen (AID 2061312); further: nearly all actives have a fitted effect of over 45% in size; further: potency means the concentration at half of the fitted maximal effect
# [5] = BET inhibitor-based combinations targeting novel dependencies in MECOM-rearranged (r) AML: OCI-AML3 cell line (AID 2202232); conditions: Potency: OCI-AML3 viability; further: nearly all actives have a fitted effect of over 35% in size; further: potency means the concentration at half of the fitted maximal effect
# In short: (§1)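 Readout: CellTiter-Glo luminescence. Exposure: 48 h, 11 concentrations, 500 cells/well. Metric: AUC and within-line Z-AUC after DMSO/empty-well normalization.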
# [6] = BET inhibitor-based combinations targeting novel dependencies in MECOM-rearranged (r) AML: SET-2 cell line (AID 2202231); conditions: SET-2 AML cells viability, CellTiter-Glo luminescence, 48 h; viability: hits give low values, concentration not given here; further: potency means the concentration at half of the fitted maximal effect; nearly all actives have a fitted effect of over 35% in size
# In short: as §1
# [7] = BET inhibitor-based combinations targeting novel dependencies in MECOM-rearranged (r) AML: MV-4-11 cell line (AID 2202233); further: potency means the concentration at half of the fitted maximal effect; nearly all actives have a fitted effect of over 45% in size
# In short: (§2)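 Seeding density was 500 cells/well, and drug exposure lasted 48 hr under standard culture conditions. Read-out used CellTiter-Glo reagent with a 15 min room-temperature incubation before luminescence measurement; AUC and Z-AUC summarize the normalized responses.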
# [8] = BET inhibitor-based combinations targeting novel dependencies in MECOM-rearranged (r) AML: HNT-34 cell line (AID 2202234); further: potency means the concentration at half of the fitted maximal effect; nearly all actives have a fitted effect of over 35% in size
# In short: as §2
# [9] = BET inhibitor-based combinations targeting novel dependencies in MECOM-rearranged (r) AML: UCSD-AML1 cell line (AID 2202235); further: potency means the concentration at half of the fitted maximal effect; nearly all actives have a fitted effect of over 40% in size
# In short: as §2
# [10] = BET inhibitor-based combinations targeting novel dependencies in MECOM-rearranged (r) AML: AML-191 cell line (AID 2202236; further: potency means the concentration at half of the fitted maximal effect; nearly all actives have a fitted effect of over 35% in size)
# In short: as §1
# [11] = molecular target: Aldehyde dehydrogenase, mitochondrial (Homo sapiens) (UniProt P05091); test: qHTS for Inhibitors of the Aldehyde Dehydrogenase Family (ALDH2) Primary screen (AID 2061308); further: nearly all actives have a fitted effect of over 55% in size
# [12] = molecular target: Retinaldehyde dehydrogenase 3 (Homo sapiens) (UniProt P47895); test: qHTS for Inhibitors of the Aldehyde Dehydrogenase Family (ALDH1A3) Primary screen (AID 2061315); further: potency means the concentration at half of the fitted maximal effect
# [13] = molecular target: Retinaldehyde dehydrogenase 3 (Homo sapiens) (UniProt P47895); test: qHTS for Inhibitors of the Aldehyde Dehydrogenase Family (ALDH1A3) Confirmatory screens (AID 2061311); further: nearly all actives have a fitted effect of over 60% in size; further: potency means the concentration at half of the fitted maximal effect
# [14] = molecular target: Aldehyde dehydrogenase, mitochondrial (Homo sapiens) (UniProt P05091); test: qHTS for Inhibitors of the Aldehyde Dehydrogenase Family (ALDH2) Confirmatory screens (AID 2061303; active means well fitted inhibition curve with a large enough effect; title and protocol of this record describe different tests; further: nearly all actives have a fitted effect of over 45% in size)
# [15] = qHTS for Inhibitors of the Aldehyde Dehydrogenase Family (ALDH1A2, ALDH1A3, ALDH2, ALDH3A1) (AID 2061307); further: nearly all actives have a fitted effect of over 50% in size; on potency: test system not described further here; potency means the concentration at half of the fitted maximal effect
# [16] = molecular target: Retinal dehydrogenase 2 (Homo sapiens) (UniProt O94788); test: qHTS for Inhibitors of the Aldehyde Dehydrogenase Family (ALDH1A2) Confirmation screens (AID 2061314); further: nearly all actives have a fitted effect of over 65% in size
# [17] = molecular target: Aldehyde dehydrogenase 1A1 (Homo sapiens) (UniProt P00352); test: qHTS for Inhibitors of the Aldehyde Dehydrogenase Family (ALDH1A1) Confirmatory screens (AID 2061316); further: nearly all actives have a fitted effect of over 65% in size; further: potency means the concentration at half of the fitted maximal effect
# Chain of Cellular tumor antigen p53 (Homo sapiens) (P04637 whole entry, looked up): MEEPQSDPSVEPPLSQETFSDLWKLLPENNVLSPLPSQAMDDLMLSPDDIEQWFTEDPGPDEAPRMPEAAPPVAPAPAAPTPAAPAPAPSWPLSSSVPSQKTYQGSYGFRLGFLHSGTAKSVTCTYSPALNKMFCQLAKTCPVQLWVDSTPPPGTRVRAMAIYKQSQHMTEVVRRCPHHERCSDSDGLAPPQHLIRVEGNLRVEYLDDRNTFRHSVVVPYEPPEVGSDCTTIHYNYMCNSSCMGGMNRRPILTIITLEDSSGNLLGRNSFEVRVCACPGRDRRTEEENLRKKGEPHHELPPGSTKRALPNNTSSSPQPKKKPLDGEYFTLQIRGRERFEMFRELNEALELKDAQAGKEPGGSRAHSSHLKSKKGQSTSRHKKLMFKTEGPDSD
smiles,measurement,setting,value
Clc1cnc(Oc2ccc(Oc3ncc(Cl)cc3Cl)cc2)c(Cl)c1,activation,[1],-22.6%
same,Potency,[2],inactive
same,Potency,[3],inactive
same,Potency,[4],inactive
CC(C)c1cccc(C(C)C)c1O,Potency,[5],inactive
CCCN1CCO[C@@H]2c3cc(O)ccc3OC[C@H]21,Potency,[5],inactive
COC[C@H]1OC(=O)c2coc3c2[C@@]1(C)C1=C(C3=O)C2CCC(=O)[C@@]2(C)C[C@H]1OC(C)=O (some centres undefined),Potency,[6],18.6 µM (active)
same,Potency,[5],7.42 µM (active)
same,Potency,[7],5.25 µM (active)
same,Potency,[8],5.9 µM (active)
same,Potency,[9],5.9 µM (active)
same,Potency,[10],6.61 µM (active)
C#CC1(O)CCC2C3CCC4=CC(=O)CCC4=C3C=CC21C (centres undefined),activation,[1],-16.3%
same,Potency,[11],inactive
Cc1c(Cl)c(OCC(=O)N2CCN(C)CC2)nc2sc(C(=O)NC3CC3)c(N)c12,activation,[1],5.25%
same,Potency,[11],inactive
same,Potency,[4],inactive
same,Potency,[12],inactive
COC(=O)[C@]12CCCC(C)(C)C1CCc1cc(C(C)C)c(O)c(O)c12 (some centres undefined),activation,[1],-23.7%
same,Potency,[11],inactive
C1=C(c2cnc[nH]2)c2ccsc2CC1,activation,[1],-3.34%
same,Potency,[11],inactive
same,Potency,[4],5.62 µM (active)
C/C=C(/C)C1C=CC2CC(C)CC(C)C2C1/C(O)=C1\C(=O)NC(CC(C)(O)C(=O)O)C1=O (centres undefined),activation,[1],-26%
same,Potency,[11],inactive
same,Potency,[13],inactive
same,Potency,[12],inactive
Cc1ccc(-n2nccn2)c(C(=O)N2CCN(c3nc4cc(Cl)ccc4o3)CCC2C)c1 (centres undefined),activation,[1],-12.4%
same,Potency,[11],inactive
same,Potency,[4],inactive
same,Potency,[12],inactive
O=C(NCCN1CCC2(CC1)C(=O)NCN2c1cccc(F)c1)c1ccc(F)c(F)c1,activation,[1],18.1%
same,Potency,[11],inactive
same,Potency,[4],inactive
same,Potency,[12],inactive
CC(=O)NCCCOc1ccc(C(=O)N2CCC(N3C(=O)CCc4ccccc43)CC2)cc1,activation,[1],-10.5%
same,Potency,[11],inactive
same,Potency,[4],inactive
same,Potency,[12],inactive
CC[C@H](O)[C@@H](C)[C@H]1O[C@@H]1C[C@H](C)/C=C/C=C(\C)[C@H]1OC(=O)C[C@H](O)CC[C@@](C)(O)[C@@H](OC(C)=O)/C=C/[C@@H]1C,Potency,[1],0.0675 µM (active)
same,Potency,[11],inactive
same,Potency,[4],inactive
same,Potency,[12],inactive
NNC(=O)c1nn(Cc2ccc(Cl)cc2Cl)c2ccccc12,activation,[1],17%
same,Potency,[14],inactive
same,Potency,[15],8.91 µM (active)
same,Potency,[11],inactive
same,Potency,[12],inactive
Cc1[nH]c2ccc(Cl)cc2c1CCN(C)C,activation,[1],-3.82%
same,Potency,[14],inactive
same,Potency,[15],inactive
same,Potency,[13],inactive
same,Potency,[4],10 µM (active)
same,Potency,[16],inactive
same,Potency,[12],inactive
CC(C)N(CCNC(=O)CN1CCCC1=O)C(C)C,activation,[1],-9.94% and -3.34%
same,Potency,[11],inactive
same,Potency,[4],inactive
same,Potency,[12],inactive
C=CCN1CC[C@]23c4c5ccc(O)c4O[C@H]2[C@@H](O)CC[C@@]3(O)[C@H]1C5,activation,[1],4.33%
same,Potency,[11],inactive
CN(C(=O)CN1C(=O)COc2cc(Cl)c(Cl)cc21)[C@@H](CN1CCCC1)c1ccc(-c2cccc(C(N)=O)c2)cc1,Potency,[1],21.3 µM (active)
same,Potency,[11],inactive
CN(Cc1cccc(-c2ccncc2)c1)C(=O)Oc1ccc(-c2ccc(C(N)=O)cc2)cc1,activation,[1],-8.11%
same,Potency,[11],inactive
same,Potency,[4],inactive
same,Potency,[12],inactive
CCc1[nH]c2ccc(OC)cc2c1CCN(C)C,activation,[1],8.59%
same,Potency,[14],inactive
same,Potency,[11],inactive
same,Potency,[13],inactive
COc1cc2c(c(OC)c1OC)-c1ccc(SC)c(=O)cc1[C@@H](NC(C)=O)CC2,activation,[1],8.33%
same,Potency,[11],inactive
COc1ccc(CC2C(=O)NC(C)C(=O)N(C)C3Cc4ccc(cc4)Oc4cc(ccc4OC4OC(CO)C(O)C(O)C4O)CC(C(=O)NC(C)C(=O)NC(CCC(=O)O)C(=O)N2C)N(C)C3=O)cc1 (centres undefined),activation,[1],5.36%
same,Potency,[11],inactive
CC[C@@H]1C[C@H]2CC[C@H](O2)[C@H](C)C(=O)O[C@@H](C)C[C@@H]2CC[C@@H](O2)[C@@H](C)C(=O)O[C@H](CC)C[C@H]2CC[C@H](O2)[C@H](C)C(=O)O[C@@H](C)C[C@@H]2CC[C@@H](O2)[C@@H](C)C(=O)O1,Potency,[1],6.3 µM (active)
same,Potency,[11],inactive
CN1C(=O)CN=C(c2ccccc2Cl)c2cc(Cl)ccc21,activation,[1],-10%
same,Potency,[11],inactive
same,Potency,[4],inactive
same,Potency,[12],inactive
COc1cc(CCNCc2ccccc2O)c(OC)cc1C#N,activation,[1],-6.21%
same,Potency,[11],inactive
same,Potency,[4],inactive
same,Potency,[12],inactive
CC(=O)OC12C(O)C(C)C3(O)C4C=C(C)C(=O)C4CC(CO)=CC3C1C2(C)C (centres undefined),activation,[1],-3.05%
same,Potency,[11],inactive
CC/C=C/C=C/C1(C)OC(OC)=C(C(=O)C2C(C)C(=O)c3cc(OC)c(O)c(O)c3C2(C)O)C1=O (centres undefined),activation,[1],0.893%
same,Potency,[15],inactive
same,Potency,[11],inactive
same,Potency,[13],11 µM (active)
OCCCCC#Cc1cncc(OC[C@@H]2CCN2)c1,activation,[1],-1.43%
same,Potency,[11],inactive
COc1cccc(NCC(F)Cn2c3ccc(Br)cc3c3cc(Br)ccc32)c1 (centres undefined),activation,[1],8.11%
same,Potency,[11],inactive
same,Potency,[4],inactive
same,Potency,[12],inactive
CC1CCCC(O)CCC/C=C/c2cc(O)cc(O)c2C(=O)O1 (centres undefined),activation,[1],28.2%
same,Potency,[11],inactive
CC(=O)O[C@H]1CC[C@@]2(CI)C(=CC[C@@H]3[C@@H]2CC[C@]2(C)C(=O)CC[C@@H]32)C1,activation,[1],13.7%
same,Potency,[15],inactive
same,Potency,[17],10.1 µM (active)
O=C(OC[C@H]1O[C@@H](Oc2ccc(O)cc2CO)[C@H](O)[C@@H](O)[C@@H]1O)c1ccccc1,activation,[1],28.6%
same,Potency,[11],inactive
CCCN1CCO[C@H]2c3cc(O)ccc3OC[C@@H]21,activation,[1],4.46%
same,Potency,[11],inactive
COc1cc(N2CCN(C)CC2)ccc1N,activation,[1],20%
same,Potency,[15],inactive
same,Potency,[11],inactive
same,Potency,[13],25.2 µM (active)
same,Potency,[12],1.26 µM (active)
CS[C@]1(CO)C(=O)N2[C@H]3C(=CC=C[C@@H]3O)C[C@@]2(SC)C(=O)N1C,activation,[1],-6.11%
same,Potency,[11],inactive
Cc1c(N[C@@H](c2nnc(-c3ccc(C#N)cc3)o2)[C@H](C)O)ccc(C#N)c1Cl,activation,[1],21%
same,Potency,[14],inactive
same,Potency,[11],inactive
same,Potency,[16],inactive
same,Potency,[12],inactive
same,Potency,[17],inactive
